# High-throughput results as filed in PubChem.
# CHT PAM = allosterically activates the human high affinity choline transporter; B-score at 10 µM; Q9GZV3; actives 0.49% (n = 310,000); CHT-expressing cells, membrane potential dye, choline EC20; hits give high values; LV-AA mutant CHT in HEK293 cells; AID 488977;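 active means initial fluorescence not abnormally high and integrated response B-score, plate-corrected, over 3 SD above library mean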
# Target sequence (Q9GZV3 whole entry, looked up): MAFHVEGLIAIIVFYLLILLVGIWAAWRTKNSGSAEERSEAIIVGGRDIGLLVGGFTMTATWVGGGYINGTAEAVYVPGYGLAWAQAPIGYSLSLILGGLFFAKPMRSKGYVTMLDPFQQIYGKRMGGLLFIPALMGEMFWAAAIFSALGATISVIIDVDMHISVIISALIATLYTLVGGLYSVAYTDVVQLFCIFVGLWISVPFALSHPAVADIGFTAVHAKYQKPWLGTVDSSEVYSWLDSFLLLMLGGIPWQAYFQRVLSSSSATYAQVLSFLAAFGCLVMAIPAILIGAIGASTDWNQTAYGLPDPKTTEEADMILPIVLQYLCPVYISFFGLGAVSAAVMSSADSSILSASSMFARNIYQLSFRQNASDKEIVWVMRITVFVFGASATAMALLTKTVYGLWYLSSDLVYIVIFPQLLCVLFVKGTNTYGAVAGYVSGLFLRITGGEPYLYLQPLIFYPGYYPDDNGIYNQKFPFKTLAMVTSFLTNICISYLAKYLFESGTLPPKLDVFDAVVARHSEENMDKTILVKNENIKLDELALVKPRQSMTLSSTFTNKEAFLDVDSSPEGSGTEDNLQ
# Mot1-301 SUMO = inhibitors of SUMOylation pathway: yeast Mot1-301 growth rescue; actives 1% (n = 320,000); growth rescue, % at 18.8 µM; S. cerevisiae Mot1-301 growth rescue, ATP luminescence, 38.5C; percent above DMSO median, 100 means doubled;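 active means every valid replicate shows activation above 250% relative to neutral control wells; inactive means the rest, any valid replicate at or below 250%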;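 further: OY570 slx delta 5 strain wells were the positive control but not used for scaling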
# NALP3 yeast inh = NALP3 inhibition in yeast. inhibition, % at 10 µM. actives 0.39% (n = 330,000). AID 2825. Yeast reconstituted NLRP3/ASC/caspase-1, beta-gal luminescence, 24 h;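 active means inhibition of 50% or more; inactive means inhibition below 50%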;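 further: plate controls were induced DMSO wells for no effect and uninduced yeast grown without galactose for full effect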
# A1 inh = inhibitors of the anti-apoptotic protein A1, read as caspase activation | MEF A1-2A-BIM cells, Caspase-Glo 3/7 luminescence, 3 h; percent of clofoctol response, vehicle zero | caspase activation, % (test concentration not listed) | actives 0.066% (n = 330,000) | AID 2462;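 active means over half of replicate activation scores above 10%, or exactly half above 10 with the replicate mean above 10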
# CHT inh = human CHT choline transport inhibition | Q9GZV3 | CHT-expressing cells, membrane potential dye, choline response; hits give low values | B-score at 10 µM | actives 0.86% (n = 310,000);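 active means B-score over 3 SD under the library average, and starting fluorescence ratio not unusually high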;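 further: choline stimulus applied at its EC90 after an EC20 pre-addition; B-score computed on integrated fluorescence ratio after choline addition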
# NALP1 inh = inhibitors of NALP1 inflammasome in yeast. S. cerevisiae NALP1/ASC/caspase-1 growth, X-gal OD620, 72 h. inhibition, % at 10 µM. actives 0.61% (n = 280,000); in the data active means inhibition mostly above about 24%, no sharp cut-off; inactive means mostly below about 32%
# Mot1 SUMO dose = SUMO pathway inhibitors in yeast Mot1-301 growth. growth activity, percent, % at 42 µM. shares compounds with Mot1-301 SUMO. 2,300 tested, under 10 active. S. cerevisiae Mot1-301 galactose growth, ATP luminescence, 24 h; -100 = growth of slx-deleted rescue strain;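 active means Signal drops as the depositor expects, and the fitted half-maximal dose is no more than ten times the top valid tested dose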;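 further: more negative values mean stronger growth rescue toward the control strain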
# * marks the source's active call; other numbers are inactive results; i = inactive; . = not tested or not shown; [ ] = remark or other dose. An excerpt weighted towards active compounds, which were near 3% of everything screened.
SMILES,CHT PAM,Mot1-301 SUMO,NALP3 yeast inh,A1 inh,CHT inh,NALP1 inh,others
Cc1ncc(CN2CCCC(C(=O)c3cccc(OC(C)C)c3)C2)s1 (stereo not drawn),i,294.6*,23.1,0.4,i,13.7,
CC1(C)COC(Nc2ccc(Cl)cc2)=N1,i,10.7,4.7,0.1,i,40.7*,
Cc1ccccc1-[n+]1c(-c2ccccc2)cc(-c2ccccc2)cc1-c1ccccc1,7.54*,-12.0,-2.0,0.9,i,.,
COc1ccc(-[n+]2c(-c3ccccc3)cc(-c3ccc(C)cc3)cc2-c2ccccc2)cc1,i,3.1,11.7,0.2,i,17.2,
Cc1ccc(C)c(Cn2c(C(=O)O)c(C=O)c3ccccc32)c1,i,7.4,1.1,0.6,i,27.5*,
COc1cccc(-c2sc3ccccc3c2-c2ccc(OCCN3CCOCC3)cc2)c1,.,462.5*,21.4,3.0,.,.,
COc1ccc(S(=O)(=O)N2CCOCC2)cc1NC(=O)COC(=O)Cc1ccccc1,.,-3.4,12.6,-1.3,.,.,
c1cc2n(c1)-c1c(ccc3c1OCO3)CNC2c1ccc2c(c1)OCO2 (stereo not drawn),i,11.0,11.8,-0.1,i,33.3,
COc1ccc2c(c1OC)CN1CCc3cc4c(cc3C1C2)OCO4 (stereo not drawn),i,4.2,16.7,0.0,i,19.9,
CCSc1nnc([C@@H](N)Cc2ccccc2)o1,i,-16.2,11.9,0.3,i,5.2,
Cc1ccc(O)c(C)c1,.,388.9*,-3.0,0.3,.,.,Mot1 SUMO dose=1.2
COc1ccc(OC)c(-n2c(O)c(C=Nc3c(C)n(C)n(-c4ccccc4)c3=O)c(=O)[nH]c2=S)c1,i,-10.2,-1.2,0.1,i,6.0,
Cc1cccc(N2C(=O)NC(=O)/C(=C/c3ccc([N+](=O)[O-])o3)C2=O)c1,i,1.1,.,-0.4,i,48.3*,
Nc1c2c(nc3sc4c(c13)CCCC4)CCCCC2,i,40.6,47.5,0.6,i,54.3*,
CNC(C)(C)Cc1ccccc1,i,12.9,15.1,-0.5,i,.,
Cc1ccc(-n2c(O)c(/C=N/Nc3ccccc3)c(=O)[nH]c2=O)cc1C,i,310.3*,21.4,1.1,i,-5.4,
COc1cc2c(cc1/C=C/[N+](=O)[O-])OCO2,.,.,.,.,.,9.0,
CC(C)OP(=O)(OC(C)C)C(NCc1ccccc1)c1ccccc1 (stereo not drawn),i,16.7,3.6,1.6,i,18.0,
CC(C)(C)N1Cc2ccccc2C1=N,i,-2.7,15.8,-0.3,i,42.9*,
Nc1ccccc1-[n+]1c(-c2ccccc2)cc(-c2ccccc2)cc1-c1ccccc1,i,-16.2,29.4,2.4,i,18.5,
Cc1cccc(N/N=C/c2c(O)[nH]c(=S)[nH]c2=O)c1,i,376.3*,4.6,-10.2,i,.,Mot1 SUMO dose=0.1
O=C1/C(=C\c2cc3c(cc2Cl)OCO3)N2CCC1CC2,i,-5.4,5.0,0.7,i,44.6*,
COc1cc(C(=S)N2CCOCC2)cc(OC)c1OC(=O)Cc1ccccc1,i,-12.1,10.3,0.5,-5.07*,-0.7,
COc1ccc(CCC(=O)N2C[C@H]3C[C@@H](C2)c2cccc(=O)n2C3)cc1,i,0.8,-1.7,-0.6,i,-0.7,
O=C(O)C1C(C(=O)O)C2(Cl)C(Cl)=C(Cl)C1(Cl)C2(Cl)Cl (stereo not drawn),.,400.4*,5.4,-0.4,.,.,Mot1 SUMO dose=0.7
SMILES,CHT PAM,Mot1-301 SUMO,NALP3 yeast inh,A1 inh,CHT inh,NALP1 inh,others
C[C@@H]1C(=O)O[C@@H]2[C@H](O)C34[C@@H]5OC(=O)C3(O[C@H]3OC(=O)[C@H](O)C34[C@H](C(C)(C)C)[C@H]5O)[C@@]12O (stereo partly drawn),i,60.5,12.2,1.5,i,14.7,
Cc1cccc(N2C(=O)NC(=O)/C(=C\C=C\c3ccco3)C2=O)c1,i,4.8,18.5,1.5,i,7.4,
O=C1/C(=C/c2cc3c(cc2Cl)OCO3)N2CCC1CC2,i,-13.5,7.5,-0.4,i,46.8*,
CC1=NOC2(C)Nc3ncnn3C(c3ccccc3)C12 (stereo not drawn),i,-6.4,12.0,0.3,i,35.6*,
COc1c(C)cc(C(=O)C2CCCN(Cc3cnc(C)s3)C2)cc1C (stereo not drawn),i,279.5,13.9,1.7,i,12.3,
CN(C)c1ccc(/C=C/[N+](=O)[O-])cc1,i,119.2,11.0,1.5,i,79.5*,
CC(=NCCC1=CCCCC1)c1c(O)[nH]c(=O)[nH]c1=O,i,-18.1,5.7,-0.2,i,-2.2,
CCOC(=O)C1(CCc2ccccc2)CCN(Cc2csc(C(C)=O)c2)CC1,i,280.4,35.0,-0.5,i,27.2*,
Cc1cc(C)nc(N2Cc3ccccc3C2=N)n1,i,29.8,12.9,0.6,i,8.3,
COc1cc(/C=C/[N+](=O)[O-])ccc1OC(=O)c1cccnc1,i,1.9,41.8,8.0*,i,16.8,
CCOC(=O)Cn1cc(C(=O)c2ccccc2)c2ccccc21,i,0.2,24.7,0.2,i,2.7,
O=C(O)c1ccc(-[n+]2c(-c3ccccc3)cc(-c3ccccc3)cc2-c2ccccc2)cc1,i,41.0,-2.2,-0.8,i,.,
C[C@]12CC[C@H](O)CC1=CC(=O)C1C2CC[C@]2(C)C(=O)CCC12 (stereo partly drawn),.,2.8,17.0,0.5,.,.,
CCN1CCN(Cc2cc(Br)ccc2O)CC1,i,15.3,-0.8,0.4,i,43.0*,
CC(C)CN(CC(C)C)C(=O)C1C2c3ccccc3C(c3ccccc32)C1C(=O)O (stereo not drawn),.,.,.,.,.,9.1,
OC[C@@H](O)CCl,i,360.1*,16.2,-0.3,i,.,Mot1 SUMO dose=0.3
COCCNC(=O)N1[C@H]2CC[C@@H]1C(C(=O)OC)=C(c1ccc(OC)c(OC)c1)C2,.,3.5,12.4,-0.3,.,.,
Brc1ccc(-[n+]2c(-c3ccccc3)cc(-c3ccccc3)cc2-c2ccccc2)cc1,12.3*,0.8,14.9,-0.1,i,.,
CC(=O)C1(c2ccccc2)CCNCC1,i,706.2*,5.5,1.5,i,19.2,Mot1 SUMO dose=0.4[21 µM]
COc1ccc(N/N=C/c2c(O)n(-c3cccc(C)c3)c(=O)[nH]c2=O)cc1,i,216.3,18.8,0.1,i,-7.6,
CC(=O)OC(C)(C)/C=C/C(=O)[C@](C)(O)C1[C@H](O)C[C@@]2(C)C3CC=C4C(C[C@H](O)C(=O)C4(C)C)[C@]3(C)C(=O)C[C@]12C (stereo partly drawn),.,5.4,14.9,20.7*,.,.,
O=C(CCNC(=O)N1C[C@H]2C[C@@H](C1)c1cccc(=O)n1C2)Nc1ccc(F)cc1,i,-13.3,3.5,1.0,i,6.3,
